# Source: PubChem (National Center for Advancing Translational Sciences (NCATS))
# EPAC1 antagonist = blocks human EPAC1 exchange factor; Potency, µM (highest dose often 115 µM), without a hit: top-dose activity change, negative = inhibition, actives largely listed as inhibitors; EPAC1 GEF assay, Rap1b-BODIPY-GDP exchange fluorescence; hit rate 0.14% among 360,000; AID 720709; O95398;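 note: plate controls were vehicle for no effect and positive control for full effect; nearly all actives have a fitted effect of over 50% in size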
# EPAC1 agonist = agonists of human EPAC1; hit rate 0.073% among 360,000; Potency, µM (highest dose often 154 µM), without a hit: at the highest dose activation, actives largely listed as activators; O95398; EPAC1 agonist qHTS, biochemical assay; response scale: 100% = response to 6.5 mM cAMP; AID 720707; note: nearly all actives have a fitted effect of over 60% in size
#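 Nucleotide exchange by EPAC1 (100 nM) on Rap1B–BODIPY-GDP (250 nM) in the presence of 50 uM GDP is tracked fluorescently at 480/540 nm over 30 min. Signals are normalized to a 6.5 mM cAMP control.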
# EPAC2 ag = agonists of human EPAC2 (RAPGEF4); Q8WZA2; EPAC2 activation, biochemical qHTS; response scale: 100% = 6.5 mM cAMP response; Potency, µM (top dose mostly 154 µM), for the others: at the top dose activation, most hits filed as activators; hit rate 0.079% among 360,000; note: nearly all actives have a fitted effect of over 50% in size
#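 EPAC2 (100 nM) mixed with Rap1B loaded with BODIPY-GDP (250 nM) plus 50 uM unlabeled GDP; compounds pinned in, 5 min RT, then read every 5 min for 30 min (ex 480, em 540 nm). Normalized to cAMP control.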
# EPAC2 antag = antagonists of human EPAC2; hit rate 0.18% among 360,000; Potency, µM (highest dose often 114 µM), for the others: at the top dose activity, negative = inhibition, actives largely listed as inhibitors; AID 720708; EPAC2 GEF exchange of Rap1B-BODIPY-GDP, fluorescence; Q8WZA2; note: % is set by controls: 0 for no effect and ±100 for the full control effect; nearly all actives have a fitted effect of over 45% in size
# USP1-UAF1 inh = USP1/UAF1 (human) deubiquitinase inhibition; hit rate 0.23% among 390,000; O94782; Potency, µM (top dose mostly 57.1 µM), inactives show top-dose activity change, negative = inhibition, actives largely listed as inhibitors; recombinant USP1/UAF1, Ub-Rhodamine cleavage fluorescence; note: % is set by controls: 0 for no effect and ±100 for the full control effect; nearly all actives have a fitted effect of over 60% in size
# Target sequence (O94782 whole entry, looked up): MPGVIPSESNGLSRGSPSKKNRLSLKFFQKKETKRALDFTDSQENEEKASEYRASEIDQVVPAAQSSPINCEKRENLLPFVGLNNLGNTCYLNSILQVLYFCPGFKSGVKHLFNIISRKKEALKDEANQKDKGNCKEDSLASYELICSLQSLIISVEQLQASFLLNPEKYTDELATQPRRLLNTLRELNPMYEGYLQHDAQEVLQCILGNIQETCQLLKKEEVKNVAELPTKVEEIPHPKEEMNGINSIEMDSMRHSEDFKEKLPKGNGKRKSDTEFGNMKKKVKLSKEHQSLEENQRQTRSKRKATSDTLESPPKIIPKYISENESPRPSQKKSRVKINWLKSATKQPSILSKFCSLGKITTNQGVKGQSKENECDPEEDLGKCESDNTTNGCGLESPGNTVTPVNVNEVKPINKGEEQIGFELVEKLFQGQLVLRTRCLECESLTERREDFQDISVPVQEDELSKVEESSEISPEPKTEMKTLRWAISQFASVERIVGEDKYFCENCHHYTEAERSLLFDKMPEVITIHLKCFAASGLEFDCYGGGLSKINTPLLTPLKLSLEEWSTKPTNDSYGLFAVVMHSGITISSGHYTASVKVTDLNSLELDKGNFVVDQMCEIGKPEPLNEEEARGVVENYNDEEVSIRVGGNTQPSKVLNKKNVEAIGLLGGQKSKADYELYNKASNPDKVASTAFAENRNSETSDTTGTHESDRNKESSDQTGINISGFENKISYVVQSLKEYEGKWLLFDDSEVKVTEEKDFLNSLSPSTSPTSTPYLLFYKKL
#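 Step one: compound is pinned into 1nM USP1/UAF1 in HEPES pH 7.8 buffer with TCEP. Step two: 15 min room-temperature incubation. Step three: Ub-Rho (150nM final) starts cleavage, tracked by fluorescence over six one-minute reads.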
# VDR inhibitor = vitamin D3 receptor (human) inhibition; P11473; VDR-SRC2-3 peptide fluorescence polarization, 2 h; Potency, µM, inactives show max response, negative = inhibition, actives largely listed as inhibitors; hit rate 0.93% among 400,000; AID 504847; note: % is set by controls: 0 for no effect and ±100 for the full control effect
#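 Reagent solutions, kept cold and dark, are dispensed first; compounds are then pinned in at 23 nl, plates briefly spun, and incubated 2 h at ambient temperature. Inhibition of VDR–SRC2-3 peptide binding is read by fluorescence polarization.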
# * = called active by the depositor; ? = inconclusive; . = no result given; ! = not confirmed by another sample; [ ] = another dose, or the depositor's remark. Compounds with a hit are over-represented: about 1.2% of the library has one in this group of screens. Calls come from the whole dose curve; as a rule, active = well fitted curve in the direction sought with a large enough effect; inconclusive = small, poorly fitted or top-dose-only effect, or another doubt; inactive = no such curve, though single readings can be large; an effect the other way counts as inactive or inconclusive. Potency is the fitted concentration of half-maximal effect.
SMILES,EPAC1 antagonist,EPAC1 agonist,EPAC2 ag,EPAC2 antag,USP1-UAF1 inh,VDR inhibitor
CCc1ccccc1Nc1ncnc2c1cnn2-c1ccc(Cl)cc1,.,.,.,.,-26.6%,4.2%
O=[N+]([O-])c1ccc(C(c2sc3nc(-c4ccco4)nn3c2O)N2CCC3(CC2)OCCO3)cc1 (stereo unspecified),.,.,.,.,-14.9%,-2.5%
O=C(c1ccccc1)c1ccc2nc(-c3ccco3)c(-c3ccco3)nc2c1,50.1µM*,-3.3%,-6.1%,-15.2%,?,44.7µM*
CCCCC(=O)N(C)c1c(CC)nc2c(OCc3ccc(C#N)cc3)cccn12,1.3%,1.4%,0.4%,?,.,.
O=C1C[C@@H](c2ccccc2Cl)N1S(=O)(=O)c1ccccc1[N+](=O)[O-],.,.,.,.,.,7.0%
COC(=O)c1ccc(NC(=O)CSc2ccccc2)cc1,-18.1%,5.1%,7.3%,-4.2%,-14.7%,50.1µM*
CS(=O)(=O)Nc1cccc(-c2nc(Nc3ccc(F)cc3)c3ccccc3n2)c1,.,.,.,.,.,2.6%
O=C1NC(=O)C(c2ccccc2[N+](=O)[O-])=C1Nc1ccc(O)c(Cl)c1,-4.1%,-4.5%,8.2%,-9.5%,-16.6%,44.7µM*!
CCC(C)NC(=O)c1ccc2nc(-c3cccs3)c(-c3cccs3)nc2c1 (stereo unspecified),.,.,.,.,.,-25.0%
CN(C)c1nc(C=C(C#N)C#N)c(Cl)n1-c1ccc(F)cc1,?,-2.7%,9.5%,4.8%,-21.6%,25.1µM*
Cc1ccccc1C(=O)Nc1cccc(NC(=O)c2ccc(C(C)(C)C)cc2)c1,.,.,.,.,-24.4%,50.1µM*
O=C(NN=c1c(=O)c2ccccc2c1=O)c1ccccc1,4.1%,3.5%,11.8%,8.6%,31.6µM*,-31.7%
CC[C@H](C)[C@H](NC(=O)[C@H](Cc1ccc(O)cc1)NC(=O)[C@H](Cc1cnc[nH]1)NC(=O)[C@H](CCCNC(=N)N)NC(=O)[C@H](CC(C)C)NC(=O)[C@H](C)NC(=O)[C@@H](N)CO)C(=O)N[C@@H](CC(N)=O)C(=O)N[C@@H](CC(C)C)C(=O)N[C@H](C(=O)N[C@H](C(=O)N[C@@H](CCCNC(=N)N)C(=O)N[C@@H](CCC(N)=O)C(=O)N[C@@H](CCCNC(=N)N)C(=O)N[C@@H](Cc1ccc(O)cc1)C(N)=O)[C@@H](C)O)[C@@H](C)CC,.,.,.,.,.,-6.9%
CCOC(=O)/C(C#N)=C\c1cc(OC)c(OC)cc1[N+](=O)[O-],-16.7%,9.1%,16.0%,-0.7%,-13.0%,20µM*
COc1ccc(C2C=C3CNS(=O)(=O)C3CC2OC(=O)c2cccs2)cc1 (stereo unspecified),.,.,.,.,.,-4.0%
c1ccc(CNc2ccnc(-c3cccnc3)n2)cc1,.,.,.,.,.,39.8µM*
COCCN(CCOC)Cc1c(O)ccc2c1O/C(=C\c1ccc(C)o1)C2=O,115.8%,?,14.9%,94.7%,31.6µM*,-4.8%
C=Cc1c(C)c2cc3[nH]c(cc4nc(cc5nc(cc1[nH]2)C(C)=C5CCC(=O)O)C(CCC(=O)O)=C4C)c(C)c3C=C,-1.8%,-6.7%,-2.7%,11.8%,?,14.1µM*
O=c1[nH]nc(CNc2ccc(O)cc2)c2ccccc12,35.5µM*,9.6%,0.1%,7.4%,?,?
CCOC(=O)c1c(N2C(=O)Nc3cc(Cl)c(Cl)cc3N2O)sc2c1CCCCC2,50.1µM*,-12.1%,-19.2%,-29.4%[57.1 µM],-7.0%,?
CCCCOc1ccc(C2c3c(oc4ccc(C)cc4c3=O)C(=O)N2CCCN(C)C)cc1OCC (stereo unspecified),.,.,.,.,2.0%,-11.7%
CN(C)c1ccc(-c2nccc(NCc3cccs3)n2)cc1,.,.,.,.,.,-19.6%
Cc1ccccc1C(=O)Nc1cccc(N)c1,11.9%,3.6%,-1.5%,-5.8%,-4.5%,6.7%
O=C(O)Cc1ccc(C(=O)c2ccc(Cl)cc2Cl)s1,-20.3%,-6.7%,-1.3%,35.5µM*,-11.4%,-23.8%
CCC(/C=C1\Oc2ccc(OC)cc2N1C)=C\c1sc2ccccc2[n+]1CCCS(=O)(=O)[O-],5.3%,0.2%,10.7%,15.0%,-21.9%,-2.1%
SMILES,EPAC1 antagonist,EPAC1 agonist,EPAC2 ag,EPAC2 antag,USP1-UAF1 inh,VDR inhibitor
CCOC(=O)c1c(C)nsc1NC(=O)c1ccco1,-7.3%,2.9%,-1.8%,-9.6%,-9.6%,15.0%
CC1(C(=O)O)NCCc2cc(O)c(O)cc21 (stereo unspecified),.,.,.,.,.,-13.2%
FC(F)(F)c1cc(-c2ccccc2)nc(N2CCCCCC2)n1,-8.2%,-2.8%,5.3%,0.8%,-18.1%,-7.6%
COc1ccc(C(c2c(C)[nH]n(C(N)=S)c2=O)C(C#N)C#N)cc1 (stereo unspecified),7.4%,-9.1%,0.6%,9.5%,-11.6%,28.2µM*
CCOC(=O)c1sc(NC(=O)C2c3ccccc3Oc3ccccc32)c(C(=O)OCC)c1C,.,.,.,.,-0.1%,-7.3%
CNC(=O)c1c(NC(=O)c2ccc(S(=O)(=O)N(C)c3ccccc3)cc2)sc2c1CCN(C(C)C)C2,6.7%,12.2%,?,4.4%,-23.4%,?
COc1cc(/C=N/NC(=O)C(Cc2c[nH]c3ccccc23)NC(=O)OCc2ccccc2)cc([N+](=O)[O-])c1O (stereo unspecified),79.4µM*,-5.8%,-14.4%,-16.0%,?,-21.2%
Cc1[nH][nH]c(=O)c1C(c1c(C)[nH][nH]c1=O)c1cn(Cc2cccc3ccccc23)c2ccccc12,89.1µM*,16.4%,6.2%,4.3%,14.1µM*,-21.5%
[O-]/[N+](=C/c1ccco1)c1ccccc1,?,7.4%,7.4%,8.7%,-7.8%,11.3%
Cc1ccc(NC(=S)N/N=C/c2ccc([N+](=O)[O-])s2)cc1,-8.9%,-3.5%,-4.6%,-18.8%,-24.7%,-3.7%
COc1ccccc1NS(=O)(=O)c1cc(NC(=S)NCCN2CCOCC2)ccc1N1CCOCC1,-3.2%,5.4%,-3.1%,-11.7%,2.0%,79.4µM*
Oc1ccc(NCc2cccc(OCc3ccccc3)c2)cc1,31.6µM*,-13.0%,7.3%,?,?,?
O=C(O)c1ccccc1NS(=O)(=O)c1ccc(N/N=C/c2ccc(O)c(O)c2)c([N+](=O)[O-])c1,15.8µM*,-14.5%,-24.5%,56.2µM*,?,-10.9%
O=C(NC(NC(=S)Nc1ccccc1C(=O)O)C(Cl)(Cl)Cl)c1ccccc1 (stereo unspecified),6.7%,6.3%,1.9%,7.8%,5.2%,79.4µM*
O=C(O)CCN1C(=O)/C(=C\c2ccncc2)SC1=S,-7.7%,-3.5%,5.0%,12.9%,-22.5%,-6.8%
